Here are results for 36 compounds from PubChem BioAssay.

This assay concerns the target Calmodulin-1 (Homo sapiens) (UniProt P0DP23). The assay can be described thus: small molecules binding Ca-loaded calmodulin-1 – biochemical, small-molecule microarray, Cy5-labelled CALM1, plus calcium, artefact control for SMM control-protein annotation, profiling panel (AID 1112).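 Note: score merges spot fluorescence with signal to noise from triplicate slides.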 Particulars: Cy5-CALM1 binding fluorescence, higher = more signal.
As for `CCOC(=O)[C@H](Cc1ccccc1)NC(=O)CCC1CC(OC(=O)NCc2cccc3ccccc23)CC2(CCCC(COC(=O)NCc3ccc4c(c3)OCO4)O2)O1` (stereo partly specified), the composite z-score is -0.457. Consider `COc1cccc([C@H]2Oc3ccc(OC)cc3C(=NO[C@@H](C)c3cc(-c4c(C)cc(C)cc4C)no3)[C@@H]2O)c1`, for which the composite z-score amounted to 0.668. On to `CC(=O)OC[C@H]1O[C@H](C#CCCc2ccccc2)C=C[C@@H]1OC(C)=O`, for which the composite z-score was -0.715. The value for `CC(C)=NO[C@@H](C)c1cn([C@H](CO)Cc2ccccc2)nn1` was -0.408. Turning to `COC(=O)C(C(=O)OC)C1CCCC(=O)C1` (stereo unspecified), the composite z-score is -0.645. Turning to `COC(=O)CC=C[C@@H](C)[C@@H](C=NOC[C@@H](C)[C@H](OCc1ccccc1)C(C)C)OC`, the composite z-score was -0.79. In the case of `COc1ccc(O[C@H]2C=C[C@@H](c3ccccc3)O[C@@H]2COC(=O)NCc2cccc3ccccc23)cc1` it was -0.329; in that of `CC(C)CON=C1C[C@@H](O)[C@@H](O)[C@@H]2[C@@H]3C(=O)N(C(C)(C)C)C(=O)[C@@H]3CC[C@@H]12`, -2.27. In the case of `CON=C(C)CCN1CCCCc2nc(C)c(C)cc21`, the composite z-score is -0.817. The value for `O=C1[C@H]2[C@H]3[C@H](O)[C@H](O)CC(=NO[C@@H]4O[C@H](CO)[C@@H](O)[C@H](O)[C@H]4O)[C@@H]3CC[C@H]2C(=O)N1C[C@@H]1CCCO1` was -0.572; that for `CCN1C(=O)[C@H]2[C@@H]3C(=CC[C@H]2C1=O)C(=O)[C@H]1O[C@H]1[C@H]3O` was -1.4; that for `CC=CC1=C(CO)[C@H](O)[C@H]2O[C@H]2[C@@H]1O` was -1.1. The value for `CC(=O)OC[C@H]1O[C@H](CC=NOC[C@@H](O)[C@H]2O[C@@H]3OC(C)(C)O[C@@H]3[C@H]2O)C=C[C@@H]1OC(C)=O` was 0.249; that for `CO[C@H]1COC(=O)CC=C[C@H](C)[C@H](OC)COC(=O)[C@@H](C)NC(=O)CC=C[C@@H]1C` was -1.49. In the case of `C#CCCCON=C1C[C@@H](O)[C@@H](O)[C@@H]2[C@@H]3C(=O)N([C@@H](C)c4ccccc4)C(=O)[C@@H]3CC[C@@H]12` it was -0.274; in that of `C=CC[C@@H]1C=C[C@H](ON=C(C)CCN2CCCc3nc(C)c(C)cc32)[C@@H](CO)O1`, -1.43. As to `CCOC(=O)[C@H](CC(C)C)NC(=O)CCC1CC(OC(=O)NCCc2ccc(F)cc2)CC2(CCCC(COC(=O)NCCOC)O2)O1` (stereo partly specified), the composite z-score is -0.119. In the case of `CC(CCC(=O)OC[C@H]1O[C@H](C#Cc2ccccc2)C=C[C@@H]1Oc1ccc(C)cc1)=NOC[C@@H](C)[C@H](OCc1ccccc1)C(C)C` it was -0.336. Regarding `COc1ccc(O[C@H]2C=C[C@@H](c3ccccc3)O[C@@H]2CO)cc1`, the composite z-score was -0.643. As for `CCOC(=O)CCN1C(=O)[C@H]2[C@H]3[C@H](O)[C@H](O)CC(=NOCC(C)C)[C@@H]3CC[C@H]2C1=O`, the composite z-score is -1.74.

Consider `CO[C@H]1COC(=O)[C@H](CCSC)NC(=O)CC=C[C@@H](C)[C@H](OC)COC(=O)[C@@H](OCc2ccccc2)C=C[C@@H]1C`, for which the composite z-score is -1.69. The value for `CC(CCC(=O)OC[C@H]1O[C@H](C#Cc2ccccc2)C=C[C@@H]1Oc1ccc(C)cc1)=NO[C@@H](C)c1cc(-c2c(C)cc(C)cc2C)no1` was -0.262.

Consider `CC(C)[C@@H](OCc1ccccc1)[C@H](C)C=NO[C@H](C)c1cn([C@@H]2COC[C@H]2O)nn1`, for which the composite z-score is -0.407. The value for `CCOC(=O)CCN1C(=O)[C@H]2[C@H]3[C@H](O)[C@H](O)CC(=O)[C@@H]3CC[C@H]2C1=O` was -0.135; that for `COC(OC)[C@@H](C)[C@H](OC)[C@@H](C)[C@H](OC)c1ccccc1` was -0.647. Consider `C=CC[C@@H]1C=C[C@H](ON=C(C)CCN2CCCCc3nc(C)c(C)cc32)[C@@H](CO)O1`, for which the composite z-score was -1.72. The value for `CC(C)=CCCC(C)=CCON=C1C[C@@H](O)[C@@H](O)[C@@H]2[C@@H]3C(=O)N(Cc4ccc5c(c4)OCO5)C(=O)[C@@H]3CC[C@H]12` was -1.11; that for `COc1cccc([C@H]2Oc3ccc(OC)cc3C(=NOCC[C@@H]3C=C[C@H](OC(C)=O)[C@@H](COC(C)=O)O3)[C@@H]2O)c1` was -0.314.

On to `COC(=O)[C@H](C)NC(=O)CCC1CC(OC(=O)NCc2ccc3c(c2)OCO3)CC2(CCCC(COC(=O)NCCC(C)C)O2)O1` (stereo partly specified), for which the composite z-score was -0.682.

Take `O=C1[C@H]2CCn3c(=O)n(-c4ccccc4)c(=O)n3[C@H]2[C@H](O)[C@@H]2O[C@H]12`: the composite z-score was -0.391. On to `C[C@]12CCC3c4ccc(OCC5CO5)cc4CCC3C1CC[C@@H]2O` (stereo partly specified), for which the composite z-score came to 0.285.

Turning to `CCN1C(=O)[C@H]2[C@H]3[C@H](O)[C@H](O)CC(=NNC(=O)OCc4ccccc4)[C@H]3CC[C@H]2C1=O`, the composite z-score was -0.767. In the case of `CCN1C(=O)[C@H]2[C@H]3[C@H](O)[C@H](O)CC(=NOCC=C(C)CCC=C(C)C)[C@@H]3CC[C@H]2C1=O`, the composite z-score is -0.347. In the case of `CCOC(=O)[C@H](Cc1ccccc1)NC(=O)CCC1CC(OC(=O)NCc2cccc3ccccc23)CC2(CCCC(COC(=O)NCCc3ccccc3OC)O2)O1` (stereo partly specified) it was -0.298; in that of `CON=C1c2cc(OC)ccc2O[C@H](c2cccc(OC)c2)[C@H]1O`, -0.729. For the compound `CCOC(=O)[C@H](CC(C)C)NC(=O)CCC1CC(OC(=O)NCc2ccc3c(c2)OCO3)CC2(CCCC(COC(=O)NCCC(C)C)O2)O1` (stereo partly specified), the composite z-score is -0.365.
